Screening data as filed in PubChem BioAssay.
Cycloheximide cs: counter-screen for Shiga toxin inhibitors: cycloheximide protein synthesis inhibition; cell reporter, cycloheximide protein synthesis inhibition counterscreen; max response, %; actives 12% (n = 300,000); AID 2314; in the data active means max response mostly above about 13%, no sharp cut-off; inactive means mostly below about 14%; further: read at 38.3 µM for the half of the compounds with a filed dose; 0% is about no effect
FMDV antiviral: foot and mouth disease virus antiviral activity. FMDV antiviral cell-based qHTS. Potency, µM (top dose mostly 57.9 µM), inactives show at the highest dose activity change, negative = inhibition, most hits filed as inhibitors. actives 1.2% (n = 410,000); calls by dose curve; tested in HEK293T cells; further: read-out not given here; potency means the concentration at half of the fitted maximal effect; on the % scale 0 is the no-effect control and ±100 the full control effect; nearly all actives have a fitted effect of over 45% in size
Sm TGR inh: blocks Schistosoma mansoni thioredoxin glutathione reductase; Q962Y6; Potency, µM (titrated, usually from 114 µM), for the others: at the top dose activity change, negative = inhibition, most hits filed as inhibitors; actives 3% (n = 360,000); purified TGR, DTNB reduction, TNB absorbance 405 nm; AID 485364; active means well fitted inhibition curve with a large enough effect; inconclusive means small, poorly fitted or top-dose-only effect; inactive means no such curve, though single readings can be large or run the other way; further: potency means the concentration at half of the fitted maximal effect; on the % scale 0 is the no-effect control and ±100 the full control effect; nearly all actives have a fitted effect of over 60% in size
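Kinetic colorimetric format: TGR-catalysed, NADPH-driven DTNB reduction monitored via TNB absorbance. Enzyme dispensed at 20 nM; compound exposure 15 min at room temperature before reaction start.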
Shiga inhibitor: inhibitors of Shiga toxin in Vero cells. Vero cells, Shiga toxin protein synthesis inhibition reporter. inhibition, % at 38.7 µM. actives 9.2% (n = 290,000); in the data active means inhibition mostly above about 28%, no sharp cut-off; inactive means mostly below about 43%; further: 0% is about no effect
* = called active by the depositor; i = inactive; ? = inconclusive; nt = no result given; ! = not active in a repeat; [ ] = dose if it differs, or a comment. A selection: hits, their analogues and other compounds. The true share with any hit is near 12%.

SMILES	Cycloheximide cs	FMDV antiviral	Sm TGR inh	Shiga inhibitor
COc1ccc(OCC(O)Cn2c(NCCO)nc3c2c(=O)n(C)c(=O)n3C)cc1 (stereo not given)	nt	?	0%	nt
CCC(C(=O)Nc1cc(F)ccc1F)n1nc(-c2cc(C)ccc2C)ccc1=O (stereo not given)	nt	-8%	-6%	nt
CC(C)(C)N=C1NN=C(c2ccc(Cl)cc2)CS1	70*	5%	-17%	91*
Cc1cc2ccccc2n1CCNC(=O)c1ccc(Br)o1	19*	32%	13µM*	28*
O=C(Nc1ccc2oc(-c3cccnc3)nc2c1)c1ccc(-c2cccc(OC(F)(F)F)c2)o1	nt	?	10µM*	nt
CCN(CC)c1ccc(CN(C(=O)Cc2coc3ccc(C)cc23)C2CCS(=O)(=O)C2)cc1 (stereo not given)	nt	-26%	20%	nt
CCN(CC)CCNC(=O)c1nn(C)c2c1CS(=O)(=O)c1ccccc1-2	nt	-7%	-4%	nt
Cc1ccsc1C(=O)Nc1ccc(F)c([N+](=O)[O-])c1	35*	5%	-9%	53*
Nc1c(C(=O)NCc2ccco2)c2nc3ccccc3nc2n1CCN1CCOCC1	-1	-21%	25µM*	-13
CC(C)c1ccc(NC(=O)c2ccc(=O)n(Cc3ccccc3)c2)cc1	nt	-8%	-4%	nt
COc1ccc(NC(=O)c2cc(CN3CCCC3)on2)cc1Cl	nt	21%	-6%	nt
CN(C)c1ccc(/C=C2\SC(N3CCCCC3)=NC2=O)cc1	41*	4%	-16%	nt
Cc1ccc(-c2nc3ccc(Cl)cc3n2OC(=O)N(C)C)cc1	36	3%	9%	124*
Cc1ccc(Nc2ncnc3onc(C)c23)cc1Cl	nt	-17%	1%	nt
CCC(=O)Nc1ccc(C(=O)OCc2ccccc2Cl)cc1	33*	35%	-6%	18
CC1(C)CC(=O)C=C(Nc2ccc(Cl)cc2)C1	-3	4%	1%	-11
CCOC(=O)c1[nH]c(C)c(C(=O)NCc2ccco2)c1C	0	-15%	-3%	-12
O=C(COC(=O)/C=C/c1ccco1)NCc1ccc(Cl)cc1Cl	nt	-3%	nt	nt
Cc1ccc(/C=C\c2nccc3c2[nH]c2ccccc23)cc1	33*	17%	nt	59
O=C(CCl)Nc1cc(S(=O)(=O)N2CCCCCC2)ccc1Cl	-2	?	16µM*	-17
COc1ccc(N2C(=O)CC(N3CCN(c4ccc(S(C)(=O)=O)cc4)CC3)C2=O)cc1 (stereo not given)	-3	-3%	18µM*	-10
CC1=NC(=O)C(N=Nc2ccccc2C(=O)O)N1c1ccccc1 (stereo not given)	-1	12%	-15%[57.1 µM]	8
CCOC(=O)C1CCCN(c2ncnc3c2nnn3C)C1 (stereo not given)	nt	-12%	1%	nt
O=[N+]([O-])c1ccc(Sc2ccncn2)c([N+](=O)[O-])c1	nt	28µM*	nt	nt
CN(Cc1ccco1)S(=O)(=O)c1nnc(NC(=O)c2ccccc2Cl)s1	11	33%	11µM*!	-8
SMILES	Cycloheximide cs	FMDV antiviral	Sm TGR inh	Shiga inhibitor
Cc1ccc(C)c(Nc2nnc(-n3nc(C)cc3C)c3ccccc23)c1	nt	-12%	2%	nt
Cc1ccc(-n2nc(C(=O)Nc3ccc(C)c(F)c3)c3c4ccccc4n(C)c3c2=O)cc1	nt	-7%	2%	nt
Cc1ccc(COc2cccc(/C=N/NC(=O)c3nnn(-c4nonc4N)c3C)c2)cc1	15*	5%	-18%	39
COc1ccc(CC(=O)NCC(c2ccc(N(C)C)cc2)N2CCOCC2)cc1 (stereo not given)	nt	-12%	-2%	nt
O=C(NNC(=S)NCc1ccccc1)c1ccc2c(c1)OCO2	7	-2%	-6%	14
CC(=O)c1ccc(OC(=O)c2cccs2)cc1	-2	30%	1%	-13
CC1=NN(Cc2cc(C(C)(C)C)c(O)c(C(C)(C)C)c2)C(=O)C1	-3	3%	11%	-5
CC(=O)Nc1ccc(Nc2nc(-c3sc(C)nc3C)cs2)cc1	11*	32µM*	7%	53
Cc1cc(Cl)c(S(=O)(=O)Nc2cccc(O)c2)cc1OCC(N)=O	3	-9%	4%	8
Cc1cc(C)c(S(=O)(=O)Nc2ccc(-c3cn4ccccc4n3)cc2)c(C)c1	15	0%	-8%	15
COc1cc(Cl)c(C)cc1N1C(=O)[C@@H]2C[C@H]1CN2Cc1ccccn1	nt	-11%	nt	nt
CCNC(=O)COC(=O)c1[nH]c(C)c(C(=O)OC)c1C	43*	45%	0%	71*
O=C(O)/C=C/C(=O)c1c(-c2ccccc2)[nH]c2ccccc12	-2	?	25µM*	-4
COc1ccc(-c2nc(CS(=O)CC(=O)NCc3ccc4c(c3)OCO4)c(C)o2)cc1OC (stereo not given)	5	5%	40µM*	8
Cc1ncc2c(c1CNC(=O)c1ccc3c(c1)OCO3)CCN(C(=O)c1csc3c1CCCC3)C2	nt	1%	nt	nt
O=[N+]([O-])c1cc(Cl)ccc1Sc1cccc2cccnc12	-1	nt	4%	-13
Cc1cc(C)nc(Sc2ccc([N+](=O)[O-])cc2[N+](=O)[O-])n1	-5	7.1µM*	-20%	-6
CC(Oc1ccc(Cl)cc1Cl)C(=O)NNC(=O)c1cccnc1 (stereo not given)	2	0%	-14%	3
O=C(/C=C/c1ccco1)NCC(=O)N/N=C/c1ccc([N+](=O)[O-])cc1	-2	-3%	8.9µM*	2
CC(=O)Cc1nsc(Nc2ccc(Cl)cc2)n1	61*	41%	nt	86*
N#C/C(=C\C=C\c1ccccc1[N+](=O)[O-])C(=O)NCc1ccccc1	31*	-39%	4%	26
COc1ccccc1C(=O)N1CCOc2ccc(CN3CCN(Cc4ccccn4)CC3)cc2C1	nt	-7%	nt	nt
Cc1ccc(C)c(NC(=O)CSc2nnc(CNC(=O)c3ccccc3)n2-c2ccccc2)c1	nt	-6%	2%	nt
Cc1c(C(=O)N2CCOCC2)oc2c1-c1nn(CC(=O)NCc3cccc(Cl)c3)cc1CC2	nt	?	-4%	nt
CC(=O)NC(Cc1ccc(N(CCCl)CCCl)cc1)C(=O)NC(CC(C)C)C(=O)O (stereo not given)	0	-8%	28µM*	-6
SMILES	Cycloheximide cs	FMDV antiviral	Sm TGR inh	Shiga inhibitor
COc1ccc(N2CC(C(=O)NCc3ccco3)CC2=O)cc1 (stereo not given)	4	-2%	20µM*	13
CCSc1nnc2c(n1)OC(CC)N(C(C)=O)c1ccccc1-2 (stereo not given)	nt	10%	-2%	nt
O=C1NC(=O)N(c2ccc(Cl)cc2)C(=O)/C1=C/c1coc2ccc(O)cc2c1=O	6	?	1µM*	6
CC(C)c1ccc(/C=C2\SC(=S)N(CCC(=O)N3CCCCC3CCO)C2=O)cc1 (stereo not given)	-6	11µM*	-10%	-11
Cc1cc(N2CCCC2)ccc1NC(=O)COc1ccccc1	nt	5%	18µM*	nt
Cc1ccc(CCN2CC(C(=O)NCc3ccco3)CC2=O)cc1 (stereo not given)	3	-16%	45µM*	15
CC1(C)CC(=O)C(C=Nc2ccc3c(c2)OCO3)=C(O)C1	39*	60%	-13%	81*
COc1ccc(Cn2ccc3nc(C)c(C(=O)Nc4cc(C)cc(C)c4)cc3c2=O)cc1	nt	-19%	-1%	nt
COc1cc(NC(=O)c2nn(C)c3c2CS(=O)(=O)c2ccccc2-3)cc(OC)c1	10	-13%	13%	14
Cc1ccc(NC(=O)c2ccc(NC(=O)N3CCSc4ncccc43)cc2)c(Cl)c1	nt	?	1%	nt
O=C(CN1CCN(Cc2ccccc2Cl)CC1)N/N=C/C=C\c1ccccc1[N+](=O)[O-]	-2	-11%	-16%	-12
CC1=CC(=O)C2C(C)(C)CCC[C@@]2(C)[C@@]1(O)CCc1ccoc1 (stereo not given in full)	nt	-15%	nt	nt
O=C(Nc1ccon1)Nc1ccc(F)cc1F	10	-12%	1%	52
